# Test results published in PubChem BioAssay AID1430 (University of Pittsburgh Molecular Library Screening Center, 2008).
# Hit rate of the full screen: of about 220,000 compounds, about 240 (0.11%) were called active.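 The calls were made as follows: active = inhibition of 50% or more in the single-dose primary screen; inactive = inhibition below 50%.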 The list comes from a sample in which actives are over-represented; it also holds similar structures and randomly drawn compounds.
# Tested on: hexokinase 1 [Trypanosoma brucei]
# Experiment: Trypanosoma brucei hexokinase 1 inhibitors, primary screen, biochemical, G6PDH-coupled NADH absorbance, MLSCN library (AID 1430)
# Details: recombinant TbHK1, G6PDH-coupled NADH A340; at 10 µM; hits give high values
row,SMILES,inhibition
1,O=C(NC(=S)Nc1cc(C(F)(F)F)ccc1N1CCOCC1)c1ccc(-c2cccc(Cl)c2)o1,-33.5% (inactive)
2,Cc1ccc(CNC(=O)CC2Sc3ccccc3NC2=O)cc1 (centres undefined),-3.22% (inactive)
3,COc1ccc(C(C(=O)NC(C)(C)C)N(C(=O)Cn2nnc3ccccc32)c2ccc(C(C)=O)cc2)cc1O (centres undefined),-2.52% (inactive)
4,Cc1ccc(-c2csc(NC(=O)c3cnccn3)n2)cc1C,-12.7% (inactive)
5,CCc1ccc(-c2nn(-c3ccccc3)cc2CSC(=N)N)cc1,14% (inactive)
6,C/C(CC1CC(C)(C)OC1=O)=N/Nc1nc(-c2ccccc2)cs1 (centres undefined),-4.91% (inactive)
7,Cc1ccc(C(=O)N/C(=C\c2ccco2)C(=O)N2CCSCC2)cc1C,-18.1% (inactive)
8,CCOC(=O)C1CCN(C(=O)C2(NC(=O)Nc3cccc(F)c3)CCCCC2)CC1,-1.28% (inactive)
9,CCCSc1ncccc1C(=O)O,-11% (inactive)
10,O=C(O)COc1ccc(/C=N/O)cc1Br,6.57% (inactive)
11,COC(=O)c1cccc([N+](=O)[O-])c1CS(=O)(=O)c1ccc(C)cc1,-5.68% (inactive)
12,COc1ccc(/C=N/NS(=O)(=O)c2ccc(NC(C)=O)cc2)cc1,-17.4% (inactive)
13,Cn1cc(/C=C/C(=O)N2CCCC(C(=O)c3ccc(C(F)(F)F)cc3)C2)cn1 (centres undefined),-9.79% (inactive)
14,O=C(NNC(=O)c1csc(-c2cccnc2)n1)Nc1ccc(Cl)cc1,1.85% (inactive)
15,CC(=O)O[C@]1(C(C)=O)CC[C@H]2[C@@H]3C=C(C)C4=CC(=O)CC[C@]4(C)[C@H]3CC[C@@]21C,-3.98% (inactive)
16,Cc1cc(C(=O)N/N=C/c2cc([N+](=O)[O-])cc(C)c2O)n[nH]1,1.39% (inactive)
17,CSc1ccccc1NC(=O)Cc1ccc(Br)cc1,32.7% (inactive)
18,Cc1ccccc1NC(=S)N(CCCN1CCOCC1)Cc1cccs1,25.4% (inactive)
19,CCOC(=O)c1ccc(NNC(C)=O)c([N+](=O)[O-])c1,-2.98% (inactive)
20,O=[N+]([O-])c1cc(S(=O)(=O)N2CCCC2)ccc1NN=C1CCCC1,36.1% (inactive)
21,CC(C)(C)NC(=O)NCc1ccco1,3.59% (inactive)
22,O=C(c1ccc2ccccc2n1)N1CCN(c2ccccc2Cl)CC1,-6.88% (inactive)
23,COc1ccc(CC(=O)NCc2nnc(SCC(=O)Nc3nccs3)n2C)cc1,-2.5% (inactive)
24,COC(=O)CN1C(=O)N/C(=C/c2ccc(OC)c(C)c2OC)C1=O,-28.4% (inactive)
